Our source for the Percent Effect values is ChEMBL document CHEMBL3988442, “University of Dundee, Small-Polar-MMV Screening Library” (2021).

The target of test [1] is T1, Aspartate--tRNA(Asp/Asn) ligase (Mycobacterium tuberculosis (strain ATCC 25618 / H37Rv)) (UniProt P9WFW3). Note: in the data most compounds retested in dose-response had high values.
T1 sequence (whole entry): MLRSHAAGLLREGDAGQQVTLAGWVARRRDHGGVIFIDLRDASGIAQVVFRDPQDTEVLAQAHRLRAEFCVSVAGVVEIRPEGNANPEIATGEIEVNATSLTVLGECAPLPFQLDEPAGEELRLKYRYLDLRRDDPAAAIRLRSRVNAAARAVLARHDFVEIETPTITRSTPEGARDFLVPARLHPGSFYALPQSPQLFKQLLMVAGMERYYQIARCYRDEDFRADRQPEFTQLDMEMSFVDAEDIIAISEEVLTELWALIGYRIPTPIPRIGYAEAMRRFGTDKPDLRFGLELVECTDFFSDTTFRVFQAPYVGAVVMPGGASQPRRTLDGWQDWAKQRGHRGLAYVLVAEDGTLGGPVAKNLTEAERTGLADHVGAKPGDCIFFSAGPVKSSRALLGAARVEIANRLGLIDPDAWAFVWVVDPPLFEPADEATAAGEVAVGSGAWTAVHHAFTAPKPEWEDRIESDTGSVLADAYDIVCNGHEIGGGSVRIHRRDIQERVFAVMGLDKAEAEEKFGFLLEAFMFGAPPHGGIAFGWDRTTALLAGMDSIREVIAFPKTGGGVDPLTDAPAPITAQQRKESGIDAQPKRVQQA
As to the kind of experiment: Assay for Asp RNA synthetase-1 from Mycobacterium tuberculosis. The class given is functional. Details: scale not given: direction of the effect not stated beside the values. The following applies: 30 µM.

The target of test [2] is Shiga toxin 2 (Escherichia coli O157:H7) (UniProt P09385+P09386). As to the kind of experiment: E. coli 0.157:H7 Shiga Toxin SOP - stx2 screening assay. The test is classed as functional. Details: scale not given: direction of the effect not stated beside the values. The following applies: 30 µM.

As to `CC(c1nc(C(C)(C)C)no1)N1CCN(CC(=O)N2CCOCC2)CC1` (configuration not stated), the Percent Effect in test [1] was -1.23%; in test [2], 7.56%.
Take `Cc1cccnc1NC(=O)NCc1ccc(N2CCNC(=O)C2)cc1`: the Percent Effect in test [1] was 5.31%; in test [2] it was -63.3%.
The corresponding values for `Cc1cnn(CC2CCCCN2C(=O)Cc2csc(C)n2)c1` (configuration not stated) are -2.23% and 1.16%.
Taken in the same sequence, the figures for `Cc1noc(Cl)c1CCC(=O)N1CCC(CC(N)=O)CC1` were 0.618% and 17.9%.
The corresponding values for `CN(CCN1CCCCCC1)C(=O)c1cc(CN2CCC(O)CC2)on1` are 5.29% and -37.1%.
In the case of `CCc1nc(CN2CCCN(c3nc4ccccc4o3)CC2)no1`, the Percent Effect is 5.41% in test [1] and -69.6% in test [2].
The corresponding values for `Cc1c(C(=O)N2CCCC2c2cnn(C)c2)nnn1-c1ccccc1` (configuration not stated) are -1.92% and -11.8%.
The corresponding values for `O=C(C1SCCc2sccc21)N1CCC(O)CC1` (configuration not stated) are 5.25% and -25.1%.
Taken in the same sequence, the figures for `Cn1cnc(S(=O)(=O)N2CCCC2)c1Cl` were -1.03% and -7.1%.
In the case of `CC(C)OCCOCc1cccc(NC(=O)NCc2ccccn2)c1`, the Percent Effect in test [1] is 8.32%; in test [2] it was -20.3%.
The corresponding values for `O=C(c1ccncc1)N1CCC(c2nc(O)cc(-c3cccnc3)n2)C1` (configuration not stated) are -1.81% and 4.42%.
The corresponding values for `CC(C)NC(=O)Nc1ccc(CNCc2cccc(OC(F)F)c2)cc1` are 4.98% and -103%.
Taken in the same sequence, the figures for `Cc1cnc(N2CCC3(CCN(CC4CC4)C3=O)CC2)nc1` were -3.05% and -8.57%.
Regarding `Cc1cccc(-n2ncc(C(=O)N3CCn4c(C)nnc4C3)c2C)c1`, the Percent Effect in test [1] amounted to 3.68%; in test [2], 32.6%.
`Cc1noc(C2CCC3(CCN(C(=O)c4c(C)noc4C)CC3)O2)n1` (configuration not stated): the Percent Effect in test [1] was -3.06%; in test [2] it was 16.1%.
The corresponding values for `CN(C)S(=O)(=O)N1CCC(Oc2ccccn2)CC1` are 3.02% and 10.6%.
The corresponding values for `Cc1nccn1-c1cccc(C2CCCN(C(=O)c3cc[nH]n3)C2)n1` (configuration not stated) are -0.309% and -32.7%.
Taken in the same sequence, the figures for `CCOc1ccc(N2CCCN=C2NC(=O)c2cccc(Cl)c2)cc1` were 9.12% and -69.6%.
As to `Cc1ccc(C(=O)N2CCCC(C(=O)N3CCCCC3)C2)c(O)c1` (configuration not stated), the results for the Percent Effect in test [1] and in test [2] were -0.062% and 20.6%, respectively.
The corresponding values for `CC(C)c1nc(CN2CCN(C(C)c3nc(C4CC4)no3)CC2)no1` (configuration not stated) are -2.84% and 5.21%.
For the molecule `CCn1cc(CN2CCC(c3nnc(CN(C)C)n3CC)CC2)cn1`, the Percent Effect is -2.35% in test [1] and -57.2% in test [2].
The corresponding values for `Cc1ccc2c(c1)OCCCC2NCc1nnc2n1CCCCC2` (configuration not stated) are -4.58% and 3.72%.
In the case of `Cc1ncccc1Oc1nccnc1C1CCN(C(C)C)CC1`, the Percent Effect was -4.09% in test [1] and -1.37% in test [2].
The corresponding values for `CCc1cnc(CN(C)C2CCN(CCS(C)(=O)=O)C2)o1` (configuration not stated) are 0.585% and -7.2%.
For `CC(Cn1cccn1)NCc1csc(-c2ccccc2F)n1` (configuration not stated), the Percent Effect is -4.2% in test [1] and -6.96% in test [2].
Turning to `O=C(NC1(c2cccc(F)c2)CCOCC1)c1cc[nH]n1`, the Percent Effect was 3.45% in test [1] and -26.7% in test [2].
As for `CC(C)Oc1ccccc1C1CC(=O)Nc2c1cnn2C` (configuration not stated), the Percent Effect was 2.79% in test [1] and -6.39% in test [2].
Taken in the same sequence, the figures for `Clc1ccc(OCCCN2CCN(c3cnccn3)CC2)cc1` were 1.06% and -6.97%.
Taken in the same sequence, the figures for `O=C(c1ccco1)N1CCC2(CCC(=O)N2Cc2cccc(F)c2)CC1` were 1.32% and -6.58%.
The corresponding values for `Cc1csc(NC(=O)CN2CCC(c3ccnn3CCO)CC2)n1` are -8.82% and -16.7%.
For `Cn1cc(C(=O)Nc2ccc3c(c2)CN(C(=O)c2ccco2)CC3)nn1`, the Percent Effect was 5.79% in test [1] and -88.9% in test [2].
The corresponding values for `Cc1ccc(CN2CCC3(C2)C(=O)N(CC(C)C)c2ccccc23)s1` (configuration not stated) are -0.155% and -42.5%.
Regarding `CN1CCN(Cc2cn3c(n2)CN(C(=O)N2CCOCC2)CC3)CC1`, the results for the Percent Effect in test [1] and in test [2] were 5.44% and -16.4%, respectively.
The corresponding values for `CCNc1cc2c(nn1)CCN(C(=O)c1ccnc(N(C)C)c1)C2` are 0.611% and 3.23%.
Taken in the same sequence, the figures for `CCn1cc2c(n1)CN(Cc1ccoc1)CC2COCC1CC1` (configuration not stated) were -4.69% and 13.8%.
Regarding `CC(C)CC1SCC(=O)Nc2c1cnn2-c1ccc(F)cc1` (configuration not stated), the Percent Effect in test [1] is -3.46%; in test [2] it was 0.343%.
The corresponding values for `CCCNC(=O)COc1ccc(C)cn1` are -4.7% and -36.7%.
The corresponding values for `Cn1ccc(C(=O)NC2CCN(c3ncccn3)CC2)cc1=O` are 4.84% and 24.2%.
As to `CC(=O)N1CCN(Cn2nc(-c3ccc(F)cc3)oc2=O)CC1`, the values for the Percent Effect in test [1] and in test [2] were 0.698% and -18.6%, respectively.
Regarding `CC1CCN(Cc2cnc(S(=O)(=O)CC3CC3)n2CC2CCCO2)CC1` (configuration not stated), the Percent Effect in test [1] was -2.12%; in test [2], -24.8%.
Consider `CC(=O)N1CC(=O)N(c2cnn(C)c2)CC12CCN(CC1CC1)C2` (configuration not stated), for which the Percent Effect in test [1] was 4.21%; in test [2] it was -23.2%.
As for `CCCn1c(C)c(CC(=O)NC)c2c1CC(C)(C)CC2=O`, the Percent Effect in test [1] is -1.07%; in test [2], -13.3%.
Taken in the same sequence, the figures for `CC(c1nc(C2CC2)no1)N1CCN(CCOCC(F)(F)F)CC1` (configuration not stated) were -1.02% and -10.3%.
The corresponding values for `Cc1cccc(OCCC(=O)NCC(C)(C)C(N)=O)c1` are 0.144% and 31.1%.
In the case of `c1ccc(CN2CCCC2Cn2cncn2)nc1` (configuration not stated), the Percent Effect in test [1] is 3.85%; in test [2], -7.85%.
As to `O=C(CCc1nccs1)N1CCC(N2CCNC2=O)CC1`, the figures for the Percent Effect in test [1] and in test [2] were 4.28% and -16.6%, respectively.
The corresponding values for `CC(C)(N)C(=O)N1CCCC1c1cncc(Oc2ccc(F)cc2)n1` (configuration not stated) are -3.75% and -12.5%.
The corresponding values for `CC(C)c1nccn1C1CCCN(C(=O)c2ccc3[nH]nnc3c2)C1` (configuration not stated) are -3.89% and -22.6%.
Taken in the same sequence, the figures for `Cc1cnn(CCNCc2csc(-c3cccs3)n2)c1` were -6.55% and 19.3%.
Take `Fc1ccc(OCCCN2CCOC(Cn3cncn3)C2)cc1` (configuration not stated): the Percent Effect in test [1] is -6.13%; in test [2], -10.5%.
The corresponding values for `CC(=O)c1c(F)cccc1N1CCC(Cc2cccnc2)CC1` are 0.661% and -24.5%.
